# High-throughput results: PubChem, National Center for Advancing Translational Sciences (NCATS)
# Hits are enriched below; roughly 21% of the tested compounds scored in any of these assays.
# Cycloheximide cs: affects cycloheximide protein synthesis inhibition readout, counter-screen | cell reporter, cycloheximide protein synthesis inhibition counterscreen | max response, % | 300,000 compounds, 12% hits; in the data active means max response mostly above about 13%, no sharp cut-off; inactive means mostly below about 14%; further: read at 38.3 µM for the half of the compounds with a filed dose
# SARS PLpro yeast: SARS-CoV PLP inhibition in yeast; S. cerevisiae expressing SARS-CoV PLpro, growth rescue; Potency, µM (series often up to 32.9 µM), most hits filed as activators; 330,000 compounds, 0.19% hits; AID 485353; further: nearly all actives have a fitted effect of over 55% in size
# Pf growth 96h: inhibits malaria parasite growth, 96 h | P. falciparum luciferase reporter growth, 96 h | Potency, µM (series often up to 28.7 µM), most hits filed as inhibitors | 320,000 compounds, 6.9% hits; active means well fitted inhibition curve with a large enough effect; inconclusive means small, poorly fitted or top-dose-only effect, or another doubt; inactive means no such curve, though single readings can be large or run the other way
#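 P. falciparum expressing integrated firefly luciferase, in erythrocytes at 2% hematocrit, 0.05% parasitemia, incubated with compounds 96 h at 37 C, 5% CO2. Growth inhibition read as loss of luminescence; two-generation exposure targets delayed-death apicoplast inhibitors.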
# Pf growth 48h: inhibits P. falciparum growth in the first generation, 48 h; AID 504832; 310,000 compounds, 5.9% hits; Potency, µM (series often up to 28.7 µM), hits mostly inhibitors; P. falciparum luciferase growth in erythrocytes, 48 h; active means well fitted inhibition curve with a large enough effect; inconclusive means small, poorly fitted or top-dose-only effect, or another doubt; inactive means no such curve, though single readings can be large or run the other way
#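 Parasite viability was followed by luminescence of a genomically integrated firefly luciferase. Cultures held 0.1% parasitemia at 2% hematocrit (final), incubated under 5% CO2 at 37 C.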
# NS1 function inh: blocks influenza NS1 protein function. Potency, µM (top dose mostly 46.1 µM). 270,000 compounds, 0.4% hits; further: actives are rising curves; nearly all actives have a fitted effect of over 50% in size
#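 OD600 was taken as the measure of yeast growth restored by compound in an NS1-expressing S. cerevisiae strain. Cells had been washed out of glucose medium and diluted 1:100 into galactose -URA medium, pH 6.0.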
# Shiga inhibitor: inhibitors of Shiga toxin in Vero cells; Vero cells, Shiga toxin protein synthesis inhibition reporter; inhibition, % at 38.7 µM; 290,000 compounds, 9.2% hits; in the data active means inhibition mostly above about 28%, no sharp cut-off; inactive means mostly below about 43%
# A number is an active result; n = inactive; u = inconclusive; x = no result given. Unless noted, the call rests on the fitted dose curve.
SMILES,Cycloheximide cs,SARS PLpro yeast,Pf growth 96h,Pf growth 48h,NS1 function inh,Shiga inhibitor
Cc1ccc(NC(=O)NC2CCCCCCC2)cc1,40,n,u,n,n,71
S=C1NC2=C(CCC/C2=C\c2ccccc2)C(c2ccccc2)N1 (stereo not drawn),n,n,u,n,n,n
CC(C)NC(=S)N/N=C/c1ccccc1[N+](=O)[O-],22.2,n,n,u,n,n
COc1ccc(-c2nnc(SCc3cccc(C#N)c3)o2)cc1,n,n,x,n,n,n
O=C(CCNC(=O)c1ccccc1Cl)Nc1nc(-c2ccccc2Cl)cs1,22,n,n,n,n,n
Cc1oc2c(C)c3oc(=O)c(CCC(=O)NCCCn4ccnc4)c(C)c3cc2c1C,n,n,u,13µM,n,n
COc1ccccc1NC(=O)c1ccccc1NC(=O)c1ccccc1C(=O)O,16,n,u,n,u,x
O=S(=O)(Nc1ccc2c(c1)OCCO2)c1cccc(F)c1,25,n,n,n,n,n
CCOc1ccc(NC(=O)CN(C)C(=O)c2cccnc2Sc2ccc(C)c(C)c2)cc1OCC,n,n,n,n,n,n
COc1cc(C(=O)Nc2cc(S(C)(=O)=O)ccc2Cl)ccc1OCC(=O)N1CCOCC1,x,n,n,n,x,x
COc1ccc(C(=O)Nc2ccccc2C(=O)N/N=C/c2ccccn2)cc1OC,34,n,12µM,4.1µM,n,45
O=C(c1cc(-c2ccc(Cl)cc2)nc2ccccc12)N1CCC1,x,n,u,u,x,x
CCOC(=O)c1nc(C)n(-c2cc(Cl)ccc2Cl)n1,n,n,n,n,n,n
O=C(c1cc(F)ccc1F)C1CCCN(Cc2cc(Cl)ccc2O)C1 (stereo not drawn),n,n,u,4.1µM,n,x
CCc1sc(-c2ccccc2)nc1C(=O)OC,n,n,n,n,n,n
CN(Cc1ccccc1)S(=O)(=O)c1ccc2[nH]c(=O)ccc2c1,n,n,15µM,n,n,n
Cc1ccnn1CC(=O)N/N=C/c1c[nH]c2ccccc12,n,n,n,n,n,n
COc1ccc(Cc2nc3ccc(C(=O)N4CCCC4)cc3o2)cc1,70.5,n,n,u,n,105.6
COC(=O)c1cc(NC(=O)c2cc(-c3ccccc3Cl)oc2C(F)(F)F)ccc1N1CCOCC1,n,n,u,u,n,n
O=C(CSc1ccccn1)N/N=C/c1ccccc1[N+](=O)[O-],37.5,n,n,n,n,38.3
COc1ccccc1NC(=O)c1nnn(Cc2ccccc2)c1NC(=O)C(F)(F)F,n,n,n,n,n,n
COC(=O)c1ccc(CSc2nnc(SCc3ccc(C(=O)OC)o3)s2)o1,n,n,n,n,n,n
O=C(CSC1=NCCS1)Nc1ccc2ccccc2c1,35.8,n,n,n,n,116.8
O=C(N/N=C/c1c(O)n(C2CCCCC2)c(=S)[nH]c1=O)c1ccccc1,n,n,n,n,n,48
O=C(CC1NC(=S)NC1=O)c1ccc(Cl)cc1 (stereo not drawn),n,n,n,n,n,n
SMILES,Cycloheximide cs,SARS PLpro yeast,Pf growth 96h,Pf growth 48h,NS1 function inh,Shiga inhibitor
O=C(CSCc1ccccc1Cl)Nc1ccc2c(c1)OCCO2,58,n,n,n,n,95
C=C(C)CNC(=O)c1ccc2nc(Cc3ccc(OC)cc3)oc2c1,39,n,n,n,n,39
Cc1nc2ccccn2c1C(=O)N=Nc1c(O)n(CCC(C)C)c2ccccc12,n,n,u,u,n,n
COc1ccc(F)cc1C(=O)C1CCCN(Cc2c[nH]c3ccccc23)C1 (stereo not drawn),n,n,13µM,u,n,n
CN(C)c1ccc(C(=O)OCC(=O)NCCNC(=O)COC(=O)c2ccc(N(C)C)cc2)cc1,30.3,u,n,n,n,70.6
CCCC(=O)N1CCN(c2ccc(NC(=O)c3cc4ccccc4o3)cc2Cl)CC1,n,n,n,1.47µM,n,n
COc1ccc(C)cc1NC(=O)c1ccccc1N(C)S(=O)(=O)c1ccccc1,n,n,n,n,n,n
CCOc1ccc(NC(=S)NC(C)c2cccs2)cc1 (stereo not drawn),n,u,n,n,n,n
CCc1c(C(=O)NC(C)C2CCCO2)csc1C (stereo not drawn),n,n,n,n,n,n
Cc1cc(C)cc(OCCn2ccnc2)c1,n,n,n,n,n,n
C=CCn1c(CCNC(=O)c2ccccc2F)nnc1SCC(=O)Nc1nc2ccccc2s1,n,n,12µM,x,n,n
CNC(=S)N(CCc1ccc(OC)c(OC)c1)Cc1cc2c(C)cc(C)cc2[nH]c1=O,n,n,12µM,u,n,n
